# According to the supplement of paper PMC11732987, “Enantioselective OTUD7B fragment discovery through chemoproteomics screening and high-throughput optimisation” (Communications Chemistry, 2025):
# Unmarked numbers belong to inactive results.
# Legend:
# Assay in all cases: log2 ratio of Biotin-Ahx-Ub-VS probe labelling (fragment/DMSO); higher = less target engagement (more negative = stronger competition), active = hit call of the paper (q ≤ 0.05, log2 ratio ≤ -1)
# Details in all cases: compound concentration: 200 uM; treatment time: 3 h
# OTUD6B = target: T1, OTUD6B (UniProt Q8N6M0)
# T1 sequence (whole entry): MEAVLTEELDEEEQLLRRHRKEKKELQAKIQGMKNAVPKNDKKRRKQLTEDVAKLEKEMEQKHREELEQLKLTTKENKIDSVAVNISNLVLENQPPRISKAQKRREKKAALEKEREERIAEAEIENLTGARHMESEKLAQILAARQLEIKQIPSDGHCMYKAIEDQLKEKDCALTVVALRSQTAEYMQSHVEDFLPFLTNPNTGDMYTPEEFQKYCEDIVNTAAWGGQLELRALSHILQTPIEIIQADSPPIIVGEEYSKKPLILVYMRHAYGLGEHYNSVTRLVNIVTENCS
# Outline: (§1)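 HEK293T lysate (495 µg per sample, in Tris/CHAPS/IGEPAL buffer with protease inhibitors) was exposed in triplicate for 3 h to fragment at 200 µM or to vehicle, then to Biotin-Ahx-Ub-VS at 0.5 µM final for 1 h. Labelled DUBs were enriched on NeutrAvidin, digested with LysC and trypsin, and analysed by diaPASEF LC-MS/MS. Spectronaut label-free quantities were normalised to the global median, and values are average log2 ratios of fragment over vehicle from an unpaired t-test. Only proteins with ≥2 unique peptides were used.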
# OTUD7B = target: T2, OTUD7B (UniProt Q6GQQ9)
# T2 sequence (whole entry): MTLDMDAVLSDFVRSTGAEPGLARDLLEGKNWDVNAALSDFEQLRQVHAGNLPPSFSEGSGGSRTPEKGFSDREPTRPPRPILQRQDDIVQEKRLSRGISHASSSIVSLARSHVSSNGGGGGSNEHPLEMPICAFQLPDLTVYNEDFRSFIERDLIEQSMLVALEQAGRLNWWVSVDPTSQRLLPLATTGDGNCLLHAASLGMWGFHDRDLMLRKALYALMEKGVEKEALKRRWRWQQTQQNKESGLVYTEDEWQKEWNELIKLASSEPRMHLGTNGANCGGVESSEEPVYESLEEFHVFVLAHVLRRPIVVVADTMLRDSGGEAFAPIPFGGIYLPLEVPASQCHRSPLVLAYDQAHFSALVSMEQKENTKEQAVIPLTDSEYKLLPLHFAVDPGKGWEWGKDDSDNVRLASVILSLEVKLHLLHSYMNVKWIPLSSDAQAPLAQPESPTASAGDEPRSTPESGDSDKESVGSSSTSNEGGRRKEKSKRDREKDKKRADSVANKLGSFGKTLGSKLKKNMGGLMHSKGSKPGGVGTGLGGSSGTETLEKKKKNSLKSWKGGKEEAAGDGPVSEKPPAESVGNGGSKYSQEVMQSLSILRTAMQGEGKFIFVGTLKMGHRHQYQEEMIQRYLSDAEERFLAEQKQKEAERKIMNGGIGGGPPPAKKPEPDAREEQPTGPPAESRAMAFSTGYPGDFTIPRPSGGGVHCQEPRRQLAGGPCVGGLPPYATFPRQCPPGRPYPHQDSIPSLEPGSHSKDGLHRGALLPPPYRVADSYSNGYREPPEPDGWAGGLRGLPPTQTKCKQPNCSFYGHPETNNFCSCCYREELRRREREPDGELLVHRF
# Outline: as §1
# PRPF8 = PRPF8 (UniProt Q6P2Q9)
# Outline: as §1
# PSMD7 = target: T3, PSMD7 (UniProt P51665)
# T3 sequence (whole entry): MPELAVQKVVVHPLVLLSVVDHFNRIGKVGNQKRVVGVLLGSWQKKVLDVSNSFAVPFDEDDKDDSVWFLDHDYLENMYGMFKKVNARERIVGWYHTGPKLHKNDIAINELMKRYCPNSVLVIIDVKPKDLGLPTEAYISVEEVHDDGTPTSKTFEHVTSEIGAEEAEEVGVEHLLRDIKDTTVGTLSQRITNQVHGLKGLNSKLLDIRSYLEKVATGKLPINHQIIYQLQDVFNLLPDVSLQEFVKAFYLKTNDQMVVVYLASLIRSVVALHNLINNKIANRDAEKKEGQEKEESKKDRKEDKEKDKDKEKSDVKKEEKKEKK
# Outline: as §1
# UCHL1 = UCHL1 (UniProt P09936)
# Chain of UCHL1 (P09936 whole entry, looked up): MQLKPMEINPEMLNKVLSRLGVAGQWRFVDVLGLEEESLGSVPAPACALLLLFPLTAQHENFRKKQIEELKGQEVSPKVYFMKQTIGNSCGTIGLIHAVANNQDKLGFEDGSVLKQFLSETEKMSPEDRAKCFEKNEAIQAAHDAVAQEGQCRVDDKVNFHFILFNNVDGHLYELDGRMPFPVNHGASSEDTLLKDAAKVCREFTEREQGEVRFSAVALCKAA
# Outline: as §1
# UCHL3 = target: T4, UCHL3 (UniProt P15374)
# T4 sequence (whole entry): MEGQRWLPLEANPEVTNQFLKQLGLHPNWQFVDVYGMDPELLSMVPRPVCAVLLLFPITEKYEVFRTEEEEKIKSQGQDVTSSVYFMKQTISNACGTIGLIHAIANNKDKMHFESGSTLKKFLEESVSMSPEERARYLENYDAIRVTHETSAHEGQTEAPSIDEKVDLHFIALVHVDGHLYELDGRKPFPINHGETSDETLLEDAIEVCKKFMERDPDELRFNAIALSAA
# Outline: as §1
# UCHL5 = target: T5, UCHL5 (UniProt Q9Y5K5)
# T5 sequence (whole entry): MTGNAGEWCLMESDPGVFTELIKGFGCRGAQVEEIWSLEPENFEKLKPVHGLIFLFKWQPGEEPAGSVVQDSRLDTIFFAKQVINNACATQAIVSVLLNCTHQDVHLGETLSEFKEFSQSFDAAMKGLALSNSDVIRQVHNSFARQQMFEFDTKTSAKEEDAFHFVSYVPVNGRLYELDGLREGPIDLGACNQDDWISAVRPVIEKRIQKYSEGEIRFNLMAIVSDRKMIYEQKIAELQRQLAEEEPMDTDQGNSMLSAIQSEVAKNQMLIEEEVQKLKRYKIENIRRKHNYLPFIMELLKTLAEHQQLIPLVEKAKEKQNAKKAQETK
# Outline: as §1
# USP10 = USP10 (UniProt Q14694)
# Chain of USP10 (Q14694 whole entry): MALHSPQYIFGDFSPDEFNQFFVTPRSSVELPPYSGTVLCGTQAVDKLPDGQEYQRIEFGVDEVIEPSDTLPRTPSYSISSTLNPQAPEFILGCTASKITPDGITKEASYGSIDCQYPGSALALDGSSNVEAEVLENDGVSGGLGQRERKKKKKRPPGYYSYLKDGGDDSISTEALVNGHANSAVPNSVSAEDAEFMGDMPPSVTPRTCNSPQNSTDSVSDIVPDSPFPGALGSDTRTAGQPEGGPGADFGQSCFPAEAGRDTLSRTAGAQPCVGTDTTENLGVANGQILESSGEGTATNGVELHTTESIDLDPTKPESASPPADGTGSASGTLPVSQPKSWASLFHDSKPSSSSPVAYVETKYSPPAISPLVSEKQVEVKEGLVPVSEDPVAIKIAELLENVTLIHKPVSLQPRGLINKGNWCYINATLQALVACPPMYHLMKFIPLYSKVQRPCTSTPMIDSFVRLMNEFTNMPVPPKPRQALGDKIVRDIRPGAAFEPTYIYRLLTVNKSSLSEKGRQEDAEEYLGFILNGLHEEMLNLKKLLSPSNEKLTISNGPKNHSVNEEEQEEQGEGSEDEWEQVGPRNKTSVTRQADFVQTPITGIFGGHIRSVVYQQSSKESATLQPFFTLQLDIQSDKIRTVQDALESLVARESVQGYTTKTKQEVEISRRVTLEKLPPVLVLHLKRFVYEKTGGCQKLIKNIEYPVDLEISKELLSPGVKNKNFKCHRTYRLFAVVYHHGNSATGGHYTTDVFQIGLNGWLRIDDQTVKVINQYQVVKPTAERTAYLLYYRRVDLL
# Outline: as §1
# USP15 = target: T6, USP15 (UniProt Q9Y4E8)
# T6 sequence (whole entry): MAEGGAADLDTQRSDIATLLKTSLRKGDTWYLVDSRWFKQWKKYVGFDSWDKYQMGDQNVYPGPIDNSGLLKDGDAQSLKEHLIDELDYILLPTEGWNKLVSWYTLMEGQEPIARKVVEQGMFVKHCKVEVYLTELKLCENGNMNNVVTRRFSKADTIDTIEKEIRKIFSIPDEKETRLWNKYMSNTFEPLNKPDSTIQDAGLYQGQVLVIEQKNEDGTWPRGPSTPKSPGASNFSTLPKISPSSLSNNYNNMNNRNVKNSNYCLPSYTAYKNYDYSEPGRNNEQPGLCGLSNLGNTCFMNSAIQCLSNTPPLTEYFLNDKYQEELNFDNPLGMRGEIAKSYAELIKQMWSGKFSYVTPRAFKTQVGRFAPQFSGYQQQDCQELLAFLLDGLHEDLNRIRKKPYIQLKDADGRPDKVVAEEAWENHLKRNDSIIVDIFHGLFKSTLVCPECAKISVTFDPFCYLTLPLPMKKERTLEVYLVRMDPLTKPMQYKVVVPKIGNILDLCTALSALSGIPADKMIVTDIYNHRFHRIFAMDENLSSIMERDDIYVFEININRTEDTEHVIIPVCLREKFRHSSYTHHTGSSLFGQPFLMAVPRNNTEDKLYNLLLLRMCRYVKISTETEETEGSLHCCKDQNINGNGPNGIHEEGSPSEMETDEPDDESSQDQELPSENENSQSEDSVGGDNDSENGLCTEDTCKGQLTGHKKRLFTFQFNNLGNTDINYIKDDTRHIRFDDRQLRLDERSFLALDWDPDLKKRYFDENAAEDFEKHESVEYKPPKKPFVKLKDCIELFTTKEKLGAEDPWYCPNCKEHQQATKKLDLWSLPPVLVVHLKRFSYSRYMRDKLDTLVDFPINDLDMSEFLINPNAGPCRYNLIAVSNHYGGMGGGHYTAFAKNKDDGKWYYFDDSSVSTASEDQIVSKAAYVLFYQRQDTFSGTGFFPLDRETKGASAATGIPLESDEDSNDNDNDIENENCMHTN
# Outline: as §1
# USP16 = USP16 (UniProt Q9Y5T5)
# Chain of USP16 (Q9Y5T5 whole entry, looked up): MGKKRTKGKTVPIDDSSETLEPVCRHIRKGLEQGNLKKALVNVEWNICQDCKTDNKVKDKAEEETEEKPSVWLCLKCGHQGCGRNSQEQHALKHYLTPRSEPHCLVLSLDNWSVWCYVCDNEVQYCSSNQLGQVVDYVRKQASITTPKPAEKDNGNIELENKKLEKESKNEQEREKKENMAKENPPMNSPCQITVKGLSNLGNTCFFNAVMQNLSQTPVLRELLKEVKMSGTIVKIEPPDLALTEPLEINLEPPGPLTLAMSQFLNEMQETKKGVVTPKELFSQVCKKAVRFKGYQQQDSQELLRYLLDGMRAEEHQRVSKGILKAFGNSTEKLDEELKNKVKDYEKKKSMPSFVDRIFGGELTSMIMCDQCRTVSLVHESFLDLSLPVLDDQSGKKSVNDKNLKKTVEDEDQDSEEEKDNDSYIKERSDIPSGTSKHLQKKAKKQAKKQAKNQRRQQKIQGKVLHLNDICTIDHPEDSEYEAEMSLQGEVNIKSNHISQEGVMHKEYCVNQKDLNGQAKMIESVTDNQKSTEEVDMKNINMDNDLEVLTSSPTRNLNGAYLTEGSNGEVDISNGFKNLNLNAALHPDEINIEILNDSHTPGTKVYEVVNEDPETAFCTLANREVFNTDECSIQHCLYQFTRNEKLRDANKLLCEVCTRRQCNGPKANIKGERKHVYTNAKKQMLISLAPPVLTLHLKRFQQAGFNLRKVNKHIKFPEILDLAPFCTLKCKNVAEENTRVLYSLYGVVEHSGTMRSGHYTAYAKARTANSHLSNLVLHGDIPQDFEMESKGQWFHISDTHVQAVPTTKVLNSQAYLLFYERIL
# Outline: as §1
structure (smiles),measurement,setting,value
Cc1ccccc1C1(CNC(=O)CCl)CCOCC1,log2 ratio of Biotin-Ahx-Ub-VS probe labelling,OTUD6B,-0.054
same,log2 ratio of Biotin-Ahx-Ub-VS probe labelling,OTUD7B,-0.293
same,log2 ratio of Biotin-Ahx-Ub-VS probe labelling,PRPF8,-0.0655
same,log2 ratio of Biotin-Ahx-Ub-VS probe labelling,PSMD7,-0.0606
same,log2 ratio of Biotin-Ahx-Ub-VS probe labelling,UCHL1,-1.45 (active)
same,log2 ratio of Biotin-Ahx-Ub-VS probe labelling,UCHL3,0.231
same,log2 ratio of Biotin-Ahx-Ub-VS probe labelling,UCHL5,-0.272
same,log2 ratio of Biotin-Ahx-Ub-VS probe labelling,USP10,-0.0236
same,log2 ratio of Biotin-Ahx-Ub-VS probe labelling,USP15,-0.102
same,log2 ratio of Biotin-Ahx-Ub-VS probe labelling,USP16,0.242
